Measurements from the supplement of paper PMC7393113.
“And” between values parts separate entries of the source, which are not always exact repeats. Equal values may be shown once. Where a name gives a salt, the structure may show the parent alone. ± gives the standard deviation of the averaged measurements.

Test system: iBMDM (immortalised mouse bone-marrow-derived macrophages), LPS-stimulated
Test: mitochondrial superoxide (MitoSOX fluorescence) fold increase over unstimulated control; higher = more LPS-induced mitochondrial ROS (less inhibition)
Details: inhibitor concentration: 500 nM, LPS: 100 ng/ml
Summary of the method: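 Mitochondrial superoxide values are mean fold induction compared with untreated macrophages. Triplicate wells of immortalised mouse bone-marrow-derived macrophages in phenol-red-free 1% FCS/DMEM received kinase inhibitors (500 nM) for 30 min, then 1 μM MitoSox for 10 min, then LPS (100 ng/ml). Fluorescence (510/580 nm) was taken every 60 min for 4 h.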

SMILES | mitochondrial superoxide (time after LPS: 1 h) | mitochondrial superoxide (time after LPS: 2 h) | mitochondrial superoxide (time after LPS: 4 h)
COc1ccc(COc2cc3oc(=O)c4cc(C(C)O)ccc4c3cc2OC)cc1 (stereo not drawn) [Palomid 529 (P529)] | 1.1 ± 0.049 | 1.25 ± 0.08 | 1.41 ± 0.05
Cn1cc(C2=C(c3ccc(Cl)cc3Cl)C(=O)NC2=O)c2ccccc21 | 1.46 ± 0.18 | 1.56 ± 0.22 | 1.68 ± 0.29
CN1CCN(CCOc2cc(OC3CCOCC3)c3c(Nc4c(Cl)ccc5c4OCO5)ncnc3c2)CC1 [Saracatinib (AZD0530)] | 1.516 ± 0.0097 | 1.63 ± 0.047 | 1.85 ± 0.073
N#CC[C@H](C1CCCC1)n1cc(-c2ncnc3[nH]ccc23)cn1 | 1.19 and 1.09 | 1.29 and 1.15 | 1.35 and 1.29
C[C@H](Nc1ncnc2nc[nH]c12)c1cc2cccc(Cl)c2c(=O)n1-c1ccccc1 | 1.09 ± 0.045 | 1.2 ± 0.032 | 1.31 ± 0.023
CNC(=O)c1cc(Oc2ccc(NC(=O)Nc3ccc(Cl)c(C(F)(F)F)c3)cc2)ccn1 [Sorafenib Tosylate] | 1.6 ± 0.039 | 1.68 ± 0.099 | 1.73 ± 0.077
Cc1cc(C)c(/C=C2\C(=O)Nc3ccccc32)[nH]1 [Semaxanib (SU5416)] | 1.19 ± 0.012 | 1.22 ± 0.029 | 1.3 ± 0.039
CNC(=O)c1cc(COc2nnc(Nc3ccc(Cl)cc3)c3ccoc23)ccn1 [Telatinib] | 1.23 ± 0.036 | 1.33 ± 0.051 | 1.38 ± 0.11
O=C(NC(NC(=S)Nc1ccc(F)c([N+](=O)[O-])c1)C(Cl)(Cl)Cl)C(c1ccccc1)c1ccccc1 (stereo not drawn) | 1.13 ± 0.029 | 1.25 ± 0.031 | 1.37 ± 0.015
O=C(O)c1ccc(Nc2ncc3c(n2)-c2ccc(Cl)cc2C(c2c(F)cccc2F)=NC3)cc1 | 1.37 ± 0.045 | 1.45 ± 0.044 | 1.46 ± 0.052
Cn1cc(-c2cnn3c(N)c(Br)c([C@@H]4CCCNC4)nc23)cn1 | 1.12 ± 0.091 | 1.4 ± 0.22 | 1.54 ± 0.11
CC[C@@H]1C(=O)N(C)c2cnc(Nc3ccc(C(=O)NC4CCN(C)CC4)cc3OC)nc2N1C1CCCC1 | 1.14 ± 0.063 | 1.19 ± 0.038 | 1.39 ± 0.028
N#CC1(c2ccc(NC(=O)c3cccnc3NCc3ccncc3)cc2)CCCC1 [Apatinib] | 1.09 ± 0.056 | 1.18 ± 0.021 | 1.36 ± 0.018
CCn1c(N)c(C(=O)NC)c(=O)c2ccc(C#CC(C)(O)COC)nc21 (stereo not drawn) | 1.11 ± 0.027 | 1.22 ± 0.042 | 1.33 ± 0.051
CS(=O)(=O)c1cccc(CNc2nc(Nc3ccc4c(c3)CCC(=O)N4)ncc2C(F)(F)F)c1 | 1.2 ± 0.044 | 1.24 ± 0.056 | 1.3 ± 0.014
Cc1cc(CN2CCN(c3c(Br)cnc4nc(-c5ccc(N6CCN(C)CC6)cc5)[nH]c34)CC2)no1 | 1.27 ± 0.038 | 1.4 ± 0.019 | 1.68 ± 0.13
O=c1cc(N2CCOCC2)oc2c(-c3cccc4c3sc3ccccc34)cccc12 | 1.31 ± 0.028 | 1.4 ± 0.037 | 1.55 ± 0.042
CCC(=O)N1CCN(c2ccc(-n3c(=O)ccc4cnc5ccc(-c6cnc7ccccc7c6)cc5c43)cc2C(F)(F)F)CC1 [Torin 1] | 1.14 ± 0.024 | 1.24 ± 0.033 | 1.35 ± 0.044
O=C(NCCCNc1nc(Nc2cccc(NC(=O)N3CCCC3)c2)ncc1I)c1cccs1 | 1.14 ± 0.041 | 1.18 ± 0.036 | 1.13 ± 0.051
CNC(=O)c1ccccc1Sc1ccc2c(/C=C/c3ccccn3)n[nH]c2c1 [Axitinib] | 1.77 ± 0.17 | 1.78 ± 0.17 | 1.8 ± 0.058
O=C1NC(=O)/C(=C/c2ccc3nccc(-c4ccncc4)c3c2)S1 | 1.12 ± 0.055 | 1.23 ± 0.11 | 1.33 ± 0.1
COc1ccc(-c2ccc3ncc4c(c3c2)n(-c2ccc(N3CCNCC3)c(C(F)(F)F)c2)c(=O)n4C)cn1 | 1.1 ± 0.041 | 1.27 ± 0.078 | 1.49 ± 0.077

SMILES | mitochondrial superoxide (time after LPS: 1 h) | mitochondrial superoxide (time after LPS: 2 h) | mitochondrial superoxide (time after LPS: 4 h)
O=c1cc(-c2cccc3c2Sc2ccccc2S3)oc(N2CCOCC2)c1 | 1.39 ± 0.034 | 1.48 ± 0.063 | 1.51 ± 0.084
CO[C@H]1C[C@@H]2CC[C@@H](C)[C@@](O)(O2)C(=O)C(=O)N2CCCC[C@H]2C(=O)O[C@H]([C@H](C)C[C@@H]2CC[C@@H](O)[C@H](OC)C2)CC(=O)[C@H](C)/C=C(\C)[C@@H](O)[C@@H](OC)C(=O)[C@H](C)C[C@H](C)/C=C/C=C/C=C/1C [Rapamycin (Sirolimus)] | 1.7 ± 0.07 | 1.7 ± 0.094 | 1.7 ± 0.033
COc1ccc(-c2ccc3c(N4CCOC[C@@H]4C)nc(N4CCOC[C@@H]4C)nc3n2)cc1CO | 1.14 ± 0.024 | 1.19 ± 0.031 | 1.25 ± 0.025
COc1cc2c(N3CCN(C(=O)Nc4ccc(OC(C)C)cc4)CC3)ncnc2cc1OCCCN1CCCCC1 [Tandutinib (MLN518)] | 1.61 ± 0.038 | 1.77 ± 0.029 | 1.72 ± 0.062
O=C(NCc1cccc(O)c1)Nc1nc(-c2ccncc2)cs1 | 1.36 ± 0.026 | 1.44 ± 0.015 | 1.64 ± 0.017
N#CC(=Cc1ccc(O)c(O)c1)C(=O)NCc1ccccc1 [AG-490 (Tyrphostin B42)] | 1.35 ± 0.052 | 1.36 ± 0.041 | 1.44 ± 0.097
Oc1cccc(-c2nc(N3CCOCC3)c3oc4ncccc4c3n2)c1 | 1.61 ± 0.025 | 1.62 ± 0.03 | 1.685 ± 0.012
Cc1ccc(NC(=O)c2ccc(CN3CCN(C)CC3)cc2)cc1Nc1nccc(-c2cccnc2)n1 [Imatinib Mesylate (STI571)] | 1.626 ± 0.013 | 1.76 ± 0.045 | 1.72 ± 0.03
O=C1Nc2ccc(I)cc2C1=Cc1cc(Br)c(O)c(Br)c1 | 1.1 ± 0.039 | 1.07 ± 0.074 | 1.09 ± 0.014
C=CCc1ccc(O)c(-c2ccc(O)c(CC=C)c2)c1 [Honokiol] | 1.24 ± 0.031 | 1.31 ± 0.1 | 1.39 ± 0.096
O=C(NC1CCNCC1)c1n[nH]cc1NC(=O)c1c(Cl)cccc1Cl | 1.13 ± 0.061 | 1.15 ± 0.041 | 1.3 ± 0.018
Cc1nc(N)sc1-c1ccnc(Nc2ccc(N3CCOCC3)cc2)n1 | 1.49 ± 0.063 | 1.55 ± 0.023 | 1.7 ± 0.02
CCc1cc2c(cc1N1CCC(N3CCOCC3)CC1)C(C)(C)c1[nH]c3cc(C#N)ccc3c1C2=O | 1.26 ± 0.097 | 1.4 ± 0.066 | 1.64 ± 0.12
Cc1ccc([N+](=O)[O-])cc1S(=O)(=O)N(C)/N=C/c1cnc2ccc(Br)cn12 | 1.17 ± 0.09 | 1.17 ± 0.015 | 1.21 ± 0.027
O=C(Nc1cccc(Nc2ncc(Br)c(NCCc3cnc[nH]3)n2)c1)N1CCCC1 | 1.13 ± 0.088 | 1.11 ± 0.043 | 1.16 ± 0.04
C[C@@]1(C(=O)Nc2ccc(F)nc2)CCCN1c1nc(Nc2cc(C3CC3)n[nH]2)c2cccn2n1 | 1.38 ± 0.051 | 1.43 ± 0.06 | 1.45 ± 0.066
Cc1cc([C@@H](C)Nc2ccccc2C(=O)O)c2nc(N3CCOCC3)cc(=O)n2c1 | 1.14 ± 0.043 | 1.22 ± 0.077 | 1.21 ± 0.027
C[S+]([O-])c1ccc(-c2nc(-c3ccc(F)cc3)c(-c3ccncc3)[nH]2)cc1 (stereo not drawn) | 1.39 ± 0.14 | 1.5 ± 0.16 | 1.6 ± 0.18
CCc1cnn2c(NCc3ccc[n+]([O-])c3)cc(N3CCCC[C@H]3CCO)nc12 | 1.28 ± 0.066 | 1.33 ± 0.055 | 1.63 ± 0.066
Cc1[nH]c(/C=C2\C(=O)Nc3ccc(S(=O)(=O)Cc4c(Cl)cccc4Cl)cc32)c(C)c1C(=O)N1CCC[C@@H]1CN1CCCC1 | 1.56 ± 0.039 | 1.61 ± 0.027 | 1.77 ± 0.028
CCN1C(=CC(C)=O)Sc2ccc(OC)cc21 | 1.417 ± 0.014 | 1.44 ± 0.089 | 1.63 ± 0.1
Cc1ccc(C(=O)Nc2cccc(C(F)(F)F)c2)cc1Nc1nc(-c2cccnc2)nc2c1cnn2C | 1.23 ± 0.037 | 1.27 ± 0.013 | 1.38 ± 0.083

SMILES | mitochondrial superoxide (time after LPS: 1 h) | mitochondrial superoxide (time after LPS: 2 h) | mitochondrial superoxide (time after LPS: 4 h)
CCN1CCN(c2ccc(Nc3cc(N(C)C(=O)Nc4c(Cl)c(OC)cc(OC)c4Cl)ncn3)cc2)CC1 | 1.2 ± 0.021 | 1.24 ± 0.035 | 1.35 ± 0.06
CNC(=O)c1ccc(-c2cnc3ncc(Cc4ccc5ncccc5c4)n3n2)cc1F | 1.12 ± 0.033 | 1.36 ± 0.16 | 1.58 ± 0.14
CN1CCN(C2CCN(C(=O)Nc3cc(Oc4ccc(NC(=O)C5(C(=O)Nc6ccc(F)cc6)CC5)c(F)c4)ccn3)CC2)CC1 [Golvatinib (E7050)] | 1.04 ± 0.073 | 1.08 ± 0.075 | 1.09 ± 0.071
CCn1c(-c2nonc2N)nc2c(C#CC(C)(C)O)ncc(OC[C@H]3CCCNC3)c21 | 1.3 ± 0.025 | 1.4 ± 0.027 | 1.49 ± 0.019
CCCS(=O)(=O)Nc1ccc(F)c(C(=O)c2c[nH]c3ncc(-c4ccc(Cl)cc4)cc23)c1F [Vemurafenib (PLX4032, RG7204)] | 1.159 ± 0.0019 | 1.16 ± 0.015 | 1.17 ± 0.029
CCN(CC)CCNC(=O)c1c(C)[nH]c(/C=C2\C(=O)Nc3ccc(F)cc32)c1C [Sunitinib Malate] | 1.61 ± 0.057 | 1.73 ± 0.072 | 1.7 ± 0.099
C[C@@H]1CN(CC(=O)Nc2ccc3c(c2)Cc2cccc(-c4cc(=O)cc(N5CCOCC5)o4)c2S3)C[C@H](C)O1 | 1.2 ± 0.07 | 1.31 ± 0.059 | 1.44 ± 0.015
C=CC(=O)Nc1cccc(Oc2nc(Nc3ccc(N4CCN(C)CC4)cc3)ncc2Cl)c1 | 1.54 ± 0.047 | 1.71 ± 0.056 | 1.8 ± 0.14
C[C@@H](Oc1cc(-c2cnn(C3CCNCC3)c2)cnc1N)c1c(Cl)ccc(F)c1Cl | 1.39 ± 0.038 | 1.5 ± 0.052 | 1.64 ± 0.079
c1cncc(CN2CCC(n3ncc4c(N5CCOCC5)nc(-c5ccc6[nH]ccc6c5)nc43)CC2)c1 | 1.34 ± 0.059 | 1.48 ± 0.077 | 1.66 ± 0.063
COc1ccc(CNC(=O)Nc2ncc([N+](=O)[O-])s2)cc1 | 1.47 ± 0.037 | 1.54 ± 0.026 | 1.6 ± 0.096
O=C1NC(=O)/C(=C/c2cccc(C(F)(F)F)c2)S1 | 1.27 ± 0.052 | 1.35 ± 0.074 | 1.53 ± 0.05
CC(C)(C)NS(=O)(=O)c1cncc(-c2cc(F)c3nc(N)nn3c2)c1 | 1.09 ± 0.021 | 1.18 ± 0.038 | 1.31 ± 0.064
Cc1cc(O)c2c(c1)C(=O)c1cccc(O)c1C2=O [Chrysophanic Acid] | 1.29 ± 0.11 | 1.36 ± 0.097 | 1.48 ± 0.022
Cc1cnc(-c2cnc(NCCNc3ccc(C#N)cn3)nc2-c2ccc(Cl)cc2Cl)[nH]1 | 1.14 ± 0.048 | 1.09 ± 0.041 | 1.25 ± 0.027
C#Cc1cccc(Nc2ncnc3cc4c(cc23)OCCOCCOCCO4)c1 [Icotinib] | 1.16 ± 0.036 | 1.19 ± 0.021 | 1.31 ± 0.02
O=C(NOCC(O)CO)c1cc(Br)c(F)c(F)c1Nc1ccc(I)cc1F (stereo not drawn) | 1.31 ± 0.033 | 1.3 ± 0.054 | 1.34 ± 0.065
O=S(=O)(NCCNCC=Cc1ccc(Br)cc1)c1cccc2cnccc12 | 1.01 ± 0.063 | 1.15 ± 0.074 | 1.28 ± 0.07
O=C(NOC[C@H](O)CO)c1ccc(F)c(F)c1Nc1ccc(I)cc1F | 1.589 ± 0.0074 | 1.64 ± 0.044 | 1.71 ± 0.083
N#CCNC(=O)c1ccc(-c2ccnc(Nc3ccc(N4CCOCC4)cc3)n2)cc1 | 1.05 ± 0.071 | 1.17 ± 0.017 | 1.27 ± 0.13
COc1cc2ncnc(Nc3cccc(Cl)c3)c2cc1OC [AG-1478 (Tyrphostin AG-1478)] | 1.11 ± 0.082 | 1.54 ± 0.039 | 1.65 ± 0.057
C#Cc1cccc(Nc2ncnc3cc(OCCOC)c(OCCOC)cc23)c1 [Erlotinib HCl (OSI-744)] | 1.62 ± 0.033 | 1.66 ± 0.076 | 1.76 ± 0.048
